Screens as filed in PubChem BioAssay.
This excerpt belongs to a sample that is enriched for hits.
Pf Dd2 inh: inhibitors of Plasmodium falciparum Dd2 growth | P. falciparum Dd2 growth, SYBR Green, 72 h | Potency, µM (highest dose often 28.9 µM), actives largely listed as inhibitors | AID 1347417 | 120,000 tested, 4.3% active; active = well fitted inhibition curve with a large enough effect; note: nearly all actives have a fitted effect of over 65% in size
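Infected erythrocytes (Dd2, 0.3% parasitemia, 2.5% hematocrit final) are added to compound in RPMI-1640/Albumax II medium, grown 72 h at 37C in low oxygen, then lysed with saponin/Triton-X containing SYBR Green and read by fluorescence.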
Of the large screens only hits and unclear results are named; the others gave an inactive call.

COc1cncc(Nc2cnc3ccc(-c4ccc(OC)nc4)nn23)c1	none
CC(=O)c1cccc(-n2c(=O)c3c4c(sc3n(CC(=O)Nc3ccccc3F)c2=O)CN(C(C)=O)CC4)c1	none
Cc1cc(Oc2nc3ccccn3c(=O)c2/C=C(\C#N)c2nc3ccccc3s2)ccc1Cl	none
Cc1cccc(-c2ccc3c(c2)C(=O)N2CC[C@H](NS(=O)(=O)c4cccs4)[C@H]2C(=O)N3)c1C	Pf Dd2 inh 10µM
CCOc1ccc(-n2nc3ccc(NC(=O)c4ccc(-c5cccc(Cl)c5)o4)cc3n2)cc1	Pf Dd2 inh 2.8µM
CCN1c2cc(C(=O)Nc3cccc(C(C)C)c3)ccc2C(=O)N2CCCCCC21 (configuration not stated)	none
Cc1nn(-c2ccc(C(C)(C)C)cc2)c(C)c1[C@@H]1C=C[C@@H](NC(=O)CCCC(=O)O)C1	none
COCc1cc(=O)n(CC(=O)Nc2ccccc2F)c(N2CCOCC2)n1	none
O=C(NC[C@H]1OC[C@@H](NC2CCOCC2)[C@@H]1O)c1ccccc1	none
CCOc1ccccc1NC(=O)N1CCCCCCNC(=O)CC1c1ccccc1 (configuration not stated)	none
COc1ccc(CN2CCCC3(C2)C(=NC2CCCCC2)NC(=O)N3c2cccc(OC)c2)cc1 (configuration not stated)	Pf Dd2 inh 8.9µM
CC(=O)N1CCc2c(sc3c2c(=O)n(Cc2ccccc2)c(=O)n3Cc2cccc(Cl)c2)C1	Pf Dd2 inh 10µM
Cc1c(C(=O)OC2CCC(C)CC2)[nH]c2c1C(=O)CC(c1ccc(F)cc1)C2 (configuration not stated)	none
Cc1cccc(Cn2c(=O)n(Cc3ccccc3)c(=O)c3sc4ccccc4c32)c1	Pf Dd2 inh 8.9µM
COc1ccccc1OCc1nc2c(n1Cc1ccccc1)C(=O)N(Cc1cccc(Cl)c1)CCN2	Pf Dd2 inh 10µM
O=C(O)CCC(=O)N1Cc2ccccc2CC2(CCCN(CC3CCCCC3)C2)C1 (configuration not stated)	none
COc1cccc(NC(=O)[C@@H]2C[C@H](c3ccc(F)cc3)N(Cc3csc(C)n3)C2)c1	none
COc1ccc(-c2nc3c(c(=O)[nH]2)CCN(C(=O)c2cc(Cl)ccc2OC)C3)cc1	Pf Dd2 inh 10µM
O=C(NC[C@H]1OC[C@@H](N(Cc2ccccc2)Cc2ccccc2)[C@@H]1O)Nc1ccccc1	none
CCn1cc(-c2ccccc2)cc1C(=O)NC1CCCC1	none
COc1ccc(-c2nc(-c3ccccc3)nc3c2CN(C(=O)c2ccccc2C)CC3)cc1	Pf Dd2 inh 10µM
COc1cccc(CN2CCOCCNC(=O)CC2)c1	none
NC(=O)c1cc[nH]c1C1CCCN(C(=O)NC2CCCCC2)C1 (configuration not stated)	none
COc1ccc(-n2nc(C3CCN(Cc4ccc(N(C)C)cc4)CC3)[nH]c2=O)cc1	none
O=C(O)CCCC(=O)N1Cc2ccccc2CC2(CCCN(CC3CCCCC3)C2)C1 (configuration not stated)	none
CC(=O)c1cccc(C(=O)N2CCC3(CC2)NC(=O)N(Cc2ccc(C)cc2)C3=O)c1	none
Cc1nn(-c2ccc(C(C)C)cc2)c(C)c1[C@@H]1C=C[C@@H](NC(=S)NC2CCCCC2)C1	none
CN(C)c1ccc(C(=O)NC[C@H]2O[C@@H](CO)[C@@H](O)[C@H]2N2CCN(c3ccccn3)CC2)cc1	none
O=C(NC1CC1)c1ccc2nnc(C3CC3)n2c1	none
Cc1ccc(C(=O)N2CCN(c3cc(-c4cccs4)[nH]n3)CC2)cc1	none
Cc1noc(-c2nc(-c3ccncc3)no2)n1	none
O=C(c1ccccc1)N1CCn2c(nnc2[C@@H]2C[C@@H](O)CN2Cc2ccccc2)C1	none
O=C1CC(c2ccccc2)N(C(=O)CNC(=O)c2n[nH]c3ccccc23)CCCCCN1 (configuration not stated)	none
O=C(c1cccc(Cl)c1)N1CCN(C2CCN(CCc3ccccc3)C2=O)CC1 (configuration not stated)	none
COCCC(=O)N1CC(F)(F)C[C@H]1c1nc(-c2cccnc2)no1	none
CCOc1cc(C(=O)N2CCN(c3cc(-c4cccs4)[nH]n3)CC2)cc(OCC)c1OCC	none
O=C(NCc1ccncc1)c1nc(-c2cccnc2)c2cnccn12	none
CC(C)Oc1ccc(CN2C(=O)C3(CCOCC3)CC2c2nnnn2C(C)(C)C)cc1 (configuration not stated)	none
O=C(NCCc1ccccc1)N(C1CCOCC1)C1CCN(Cc2ccsc2)CC1	none
Cc1nc2n(c1C(=O)NCC1CC1)CCC(Nc1ccc(F)cc1)C2 (configuration not stated)	none
CC(=O)N(C1CC1)C1CCOC2(CCN(C(=O)c3cccc4nccnc34)CC2)C1 (configuration not stated)	none
COc1ccc(-c2ccc3c(c2)C(=O)N2CC[C@H](NC(=O)c4cccs4)[C@H]2C(=O)N3)cc1	none
O=C(CCn1cncn1)NCc1cccnc1Oc1cccc(C(F)(F)F)c1	none
O=C(N1CCC2(CCCCO2)CC1)C1(c2ccccc2)CC1	none
COc1ccc(-c2oc3ncn4nc(COc5c(C)cccc5C)nc4c3c2-c2ccc(OC)cc2)cc1	Pf Dd2 inh 11.2µM
